In the antibiotic and cytotoxicity screens of Wong et al. (2023):
Hit rate of the full screen: of about 39,000 compounds, about 3,300 (8.5%) were called active. What follows is part of a selection rich in actives, with near analogues and random picks from the rest.

The molecules below were run on HepG2 (assay: cytotoxicity call (relative viability < 0.9)). Conditions: 10 µM.

Row | Compound | cytotoxicity call
1 | C[C@H](CO)N1C[C@H](C)[C@H](CN(C)S(=O)(=O)c2cccs2)OCCCC[C@H](C)Oc2ccc(NS(=O)(=O)c3cn(C)cn3)cc2C1=O | inactive
2 | Cc1ccc(S(=O)(=O)Nc2ccc3c(c2)CC(=O)N([C@@H](C)CO)C[C@H](C)[C@@H](CN(C)Cc2ccc(Cl)c(Cl)c2)O3)cc1 | inactive
3 | C[C@H]1CCCCO[C@H](CN(C)Cc2ccc(C(F)(F)F)cc2)[C@@H](C)CN([C@@H](C)CO)C(=O)c2cc(NC(=O)Cc3ccccc3)ccc2O1 | active
4 | COc1ccc(CN(C)C[C@@H]2OCCCC[C@@H](C)Oc3ccc(NC(=O)Nc4ccc(F)cc4)cc3C(=O)N([C@@H](C)CO)C[C@H]2C)cc1 | active
5 | CN(C)CCCNC(=O)C[C@@H]1CC[C@H]2[C@@H](COc3ccc(NC(=O)c4ccc5c(c4)OCO5)cc3C(=O)N2C)O1 | inactive
6 | CCS(=O)(=O)NCC[C@@H]1CC[C@@H](NS(=O)(=O)c2ccccc2C)[C@H](CO)O1 | inactive
7 | C[C@@H]1CCCCO[C@H](CN(C)C)[C@@H](C)CN([C@H](C)CO)C(=O)c2cc(NC(=O)CCCN(C)C)ccc2O1 | inactive
8 | COc1cc2c(cc1OC)-c1c(oc3c4c(ccc3c1=O)OC(C)(C)C=C4)CO2 | active
9 | Cc1ccc(S[C@]2(C(=O)NC(C)C)CC(=O)N(Cc3ccccc3Cl)[C@@H]2c2ccc(CO)cc2I)cc1 | inactive
10 | CCCN(C)C[C@@H]1OCCCC[C@H](C)Oc2ccc(NC(=O)Nc3ccc(C(F)(F)F)cc3)cc2C(=O)N([C@@H](C)CO)C[C@@H]1C | inactive
11 | O=c1[nH]cnc2nc[nH]c12 | inactive
12 | C[C@@H]1CN([C@H](C)CO)S(=O)(=O)c2ccc(C#Cc3ccncc3)cc2O[C@H]1CN(C)C(=O)c1ccncc1 | active
13 | COCCNC(=O)C[C@@H]1CC[C@@H]2[C@H](COC[C@@H](O)CN2C(=O)Nc2ccccc2OC)O1 | inactive
14 | C[C@@H]1CN([C@H](C)CO)C(=O)c2cc(NS(=O)(=O)c3cn(C)cn3)ccc2O[C@@H]1CN(C)C(=O)Nc1ccc(F)cc1 | inactive
15 | COc1ccc(NC(=O)N(C)C[C@H]2OCCCC[C@@H](C)Oc3ccc(NS(=O)(=O)c4ccccc4)cc3C(=O)N([C@@H](C)CO)C[C@H]2C)cc1 | inactive
16 | Cc1ccc(S(=O)(=O)Nc2ccc3c(c2)C(=O)N([C@H](C)CO)C[C@@H](C)[C@@H](CN(C)S(=O)(=O)c2ccccc2)O3)cc1 | inactive
17 | CC(C)Cc1ccc([C@@H](C)c2nc(-c3cccs3)no2)cc1 | inactive
18 | C[C@H](CO)N1C[C@H](C)[C@H](CN(C)C(=O)Nc2ccc(C(C)(C)C)cc2)OCc2cnnn2CCCC1=O | inactive
19 | COc1ccc(CNC(=O)C[C@@H]2C[C@H]3c4cc(NC(=O)NC5CCCC5)ccc4O[C@H]3[C@H](CO)O2)cc1 | inactive
20 | Cc1cccc(N2CCC(N)CC2)c1 | inactive
